Assay results taken from a collection of fitness landscapes (doi:10.1126/science.1257360).
Over roughly 140,000 sequences, “enrichment ratio after two sorts for PhoP signalling” has its median near 0; the highest 2% begin near 11. The entries come from a sample that favours the highest values as a whole.

B1: PhoQ; a variant is named by its letters at X, in order, P23837 (parent)
chain: MKKLLRLFFPLSLRVRFLLATAAVVLVLSLAYGMVALIGYSVSFDKTTFRLLRGESNLFYTLAKWENNKLHVELPENIDKQSPTMTLIYDENGQLLWAQRDVPWLMKMIQPDWLKSNGFHEIEADVNDTSLLLSGDHSIQQQLQEVREDDDDAEMTHSVAVNVYPATSRMPKLTIVVVDTIPVELKSSYMVWSWFIYVLSANLLLVIPLLWVAAWWSLRPIEALAKEVRELEEHNRELLNPATTRELTSLVRNLNRLLKSERERYDKYRTTLTDLTHSLKTPLXXLQXXLRSLRSEKMSVSDAEPVMLEQISRISQQIGYYLHRASMRGGTLLSRELHPVAPLLDNLTSALNKVYQRKGVNISLDISPEISFVGEQNDFVEVMGNVLDNACKYCLEFVEISARQTDEHLYIVVEDDGPGIPLSKREVIFDRGQRVDTLRPGQGVGLAVAREITEQYEGKIVAGESMLGGARMEVIFGRQHSAPKDE

Variants of: B1
Experiment: enrichment ratio after two sorts for PhoP signalling (ratio (wild type AVST 3.29)); higher = more functional
Conditions: with PhoP (E. coli)

Row | Variant | enrichment ratio
1 | HWVL | ≤ 0.25
2 | ANNL | 15.7
3 | ANVL | 13.9
4 | ANSL | 16.8
5 | ANYM | 0.253
6 | GFRD | ≤ 0.25
7 | EGVS | ≤ 0.25
8 | WVKG | ≤ 0.25
9 | NCEQ | ≤ 0.25
10 | GGVL | 7.68
11 | NKTR | ≤ 0.25
12 | NICL | 3.87
13 | AQEL | ≤ 0.25
14 | ANCL | 21.8
15 | TKIL | 8.86
16 | ADIL | 8.79
17 | AKIL | 18.4
18 | AKCL | 3.3
19 | AWCL | 0.642
20 | AQCL | 16
21 | WICL | ≤ 0.25
22 | AICL | 17.5
23 | AQRL | ≤ 0.25
24 | EAPP | ≤ 0.25
25 | VFQT | ≤ 0.25
26 | VNLF | ≤ 0.25

Row | Variant | enrichment ratio
27 | YIYL | ≤ 0.25
28 | IDEK | ≤ 0.25
29 | TVNP | ≤ 0.25
30 | YDMC | ≤ 0.25
31 | WVMR | ≤ 0.25
32 | KNDA | ≤ 0.25
33 | NLGK | ≤ 0.25
34 | IKGA | ≤ 0.25
35 | WTQR | ≤ 0.25
36 | ACSR | 7.12
37 | TISN | 13.4
38 | KKSG | ≤ 0.25
39 | AVSG | 16.7
40 | ADSG | 1.26
41 | AISG | 19
42 | WISN | ≤ 0.25
43 | ACSG | 12.3
44 | ACSN | 4.45
45 | TIKN | ≤ 0.25
46 | ARSG | ≤ 0.25
47 | AHSG | 6.86
48 | FHWW | ≤ 0.25
49 | EFGD | ≤ 0.25
50 | HEGI | ≤ 0.25
51 | PMHY | ≤ 0.25
52 | DEAG | ≤ 0.25

Row | Variant | enrichment ratio
53 | PCRA | ≤ 0.25
54 | MPIN | ≤ 0.25
55 | QRYD | ≤ 0.25
56 | DRYI | ≤ 0.25
57 | RDAL | ≤ 0.25
58 | KVFV | ≤ 0.25
59 | TISG | 19.4
60 | PISG | ≤ 0.25
61 | WISG | ≤ 0.25
62 | VGFY | ≤ 0.25
63 | MQYW | ≤ 0.25
64 | LNLQ | ≤ 0.25
65 | MMLQ | ≤ 0.25
66 | TPLQ | ≤ 0.25
67 | YALQ | 4.04
68 | NMLQ | ≤ 0.25
69 | SILQ | 6.96
70 | TMLQ | 12.2
71 | KQLQ | ≤ 0.25
72 | DPLQ | ≤ 0.25
73 | SALQ | 17.5
74 | SNLQ | 15.3
75 | SQLQ | 13.6
76 | YDYH | ≤ 0.25
77 | SRDH | ≤ 0.25
78 | TGMF | 9.36

Row | Variant | enrichment ratio
79 | FPKH | ≤ 0.25
80 | PMKR | ≤ 0.25
81 | KGCL | ≤ 0.25
82 | DMWF | ≤ 0.25
83 | SAVH | 7.41
84 | DYTW | ≤ 0.25
85 | SQLA | 11.7
86 | SLLQ | 7.5
87 | SFLQ | 2.41
88 | SSLQ | 14.5
89 | STLQ | 18.3
90 | SQLT | 11
91 | SELQ | 27.9
92 | SPLQ | ≤ 0.25
93 | SYLQ | 2.49
94 | SQLS | 7.34
95 | SRLQ | 0.442
96 | KYLQ | ≤ 0.25
97 | SFQN | ≤ 0.25
98 | PRSD | ≤ 0.25
99 | SGLQ | 16.6
100 | KDLQ | ≤ 0.25
101 | LTLQ | 2.15
102 | RGLQ | ≤ 0.25
103 | TDLQ | 18.8
104 | SGLR | ≤ 0.25

Row | Variant | enrichment ratio
105 | HQEY | ≤ 0.25
106 | FHKA | ≤ 0.25
107 | RKDF | ≤ 0.25
108 | TFCG | 5.19
109 | GSLS | 11.8
110 | GSLA | 6.7
111 | GSDK | ≤ 0.25
112 | GSDN | ≤ 0.25
113 | GSLI | 15.5
114 | GSLT | 9.31
115 | AIWD | ≤ 0.25
116 | LESL | ≤ 0.25
117 | NELM | ≤ 0.25
118 | MKLM | 7.36
119 | MELM | 17.7
120 | QELM | ≤ 0.25
121 | MFLM | ≤ 0.25
122 | TELM | 13.8
123 | RAGW | ≤ 0.25
124 | SSNF | 1.62
125 | MSMG | 2.86
126 | MSMD | ≤ 0.25
127 | MSHK | ≤ 0.25
128 | MSLS | 5.72
129 | MSMS | ≤ 0.25
130 | MSMI | 23.5

Row | Variant | enrichment ratio
131 | MSMV | 12.7
132 | MSNL | ≤ 0.25
133 | MSWV | 10.2
134 | MSML | 14.3
135 | MSLV | 14.7
136 | DWAP | ≤ 0.25
137 | DRKM | ≤ 0.25
138 | HNAE | ≤ 0.25
139 | LMAI | ≤ 0.25
140 | EHKQ | ≤ 0.25
141 | REPP | ≤ 0.25
142 | MSLE | 3.24
143 | MFWQ | ≤ 0.25
144 | RTWQ | ≤ 0.25
145 | QIWQ | 34.4
146 | QDWQ | ≤ 0.25
147 | QFWQ | ≤ 0.25
148 | MCWQ | ≤ 0.25
149 | TGWQ | 22.6
150 | KSWQ | ≤ 0.25
151 | MSWQ | 14.5
152 | MLWQ | ≤ 0.25
153 | QSWQ | 33.6
154 | WIWQ | ≤ 0.25
